# Values joined by “and” are separate entries in the source; they are usually repeats but may differ in a detail not shown here. Equal values may be shown once. Records with an inconclusive call do not appear. Values without a mark were called inactive. Calls follow the shape of the dose curve; as a rule, active = well fitted curve in the direction sought with a large enough effect; inconclusive = small, poorly fitted or top-dose-only effect, or another doubt; inactive = no such curve, though single readings can be large or run the other way.
# Assay: qHTS Assay for Identifying Gametocytocidal Compounds (AID 743244);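 also: actives lower the fluorescent signal which means gametocytes are killed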
# Conditions: P. falciparum 3D7 stage III-V gametocytes, alamarBlue, 72 h; max response: hits give low values
# Method in brief: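 Stage III–V gametocytes of P. falciparum 3D7 were seeded at 20,000 cells/well onto pre-dispensed compounds. After 72 h, 37 °C, 5% CO2, alamarBlue was added for another 24 h.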
# % is scaled to controls: 0 for no effect and ±100 for the full control effect.
row,Compound,max response
1,Nc1c(CC(=O)O)cccc1C(=O)c1ccccc1,-9.51% and 6.92%
2,O=P(O)(O)C(O)(Cc1cnc2ccccn12)P(=O)(O)O,-4.82%
3,CCOc1ccc(N=C(C)Nc2ccc(OCC)cc2)cc1,-5.06%
4,CC1(C)S[C@@H]2[C@H](NC(=O)C(C(=O)Oc3ccc4c(c3)CCC4)c3ccccc3)C(=O)N2[C@H]1C(=O)O (some centres not stated),5.21%
5,CC(=O)O[C@H]1CC[C@@]2(C)C(=CC[C@H]3[C@@H]4CC[C@H](C(C)=O)[C@@]4(C)CC[C@@H]32)C1,3.94%
6,O=S(=O)(O)Oc1ccc(C(c2ccc(OS(=O)(=O)O)cc2)c2ccccn2)cc1,4.73%
7,CN1CC(O)c2cc(N=NC(N)=O)c(O)cc21 (configuration not stated),-4.67%
8,NNc1nnc(Cc2ccncc2)c2ccccc12,1.86%
9,O=C[C@H](O)[C@@H](O)[C@H](O[C@H]1O[C@H](CO)[C@@H](O[C@H]2O[C@H](CO)[C@@H](O)[C@H](O)[C@H]2O)[C@H](O)[C@H]1O)[C@H](O)CO,10.4%
10,C[C@H](CSC(=O)c1ccccc1)C(=O)N1C[C@@H](Sc2ccccc2)C[C@H]1C(=O)O,13.2%
11,C=C[C@]1(C)C[C@@H](OC(=O)CO)[C@]2(C)[C@H](C)CC[C@]3(CCC(=O)[C@H]32)[C@@H](C)[C@@H]1O,11.6%
12,CCCCCCCCCCCCCCCC(=O)OCCC1CCN(CCCN2c3ccccc3Sc3ccc(S(=O)(=O)N(C)C)cc32)CC1,-11.1%
